Results filed as inconclusive are left out. The source made the active and inactive calls. The call rests on the fitted dose curve; in most records, active means well fitted inhibition curve with a large enough effect; inconclusive means small, poorly fitted or top-dose-only effect; inactive means flat fitted curve, though single readings scatter.
Columns and labels:
CRL-7250 = normal cell line; assay: Cytotoxic Profiling of Annotated Libraries Using Quantitative High-Throughput Screening (AID 1296008); details: Five cell lines viability, CellTiter-Glo ATP luminescence, 48-72 h; max response: hits give low values; on max response: on the % scale 0 is the no-effect control and ±100 the full control effect
Outline: (§1)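 Compounds were pin-transferred onto cells and incubated 48 or 72 hr at 37 degree Celsius, 95% humidity. CellTiter-Glo was added, plates sat 10 min at room temperature, then ATP-coupled luminescence was imaged as the viability read-out.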

HEK293 = assay: as above; details: Five cell lines viability, CellTiter-Glo ATP luminescence, 48-72 h; max response: hits give low values
Outline: as §1

HaCat [1] = assay: as above; details: Five cell lines viability, CellTiter-Glo ATP luminescence, 48-72 h; max response: hits give low values
Outline: as §1

KB-3-1 = assay: as above; details: Five cell lines viability, CellTiter-Glo ATP luminescence, 48-72 h; max response: hits give low values
Outline: as §1

NIH3T3 [2] = assay: as above; details: Five cell lines viability, CellTiter-Glo ATP luminescence, 48-72 h; max response: hits give low values
Outline: as §1

HACAT [3] = assay: qHTS assay to identify novel small-molecules to repurpose for Merkel cell carcinoma treatment (AID 1296009); details: MCC and control cell lines, CellTiter-Glo viability, 72 h; at 44.8 µM (top of the series) unless noted
Outline: (§2)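 Cells exposed to NPC (8-point) and MIPE (11-point) compound dilutions for 72 hr at 37 degree celsius; viability read by CellTiter-Glo luminescence, normalized to no-cell and DMSO in-plate controls.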

NIH3T3 [4] = assay: as above; details: MCC and control cell lines, CellTiter-Glo viability, 72 h; at 44.8 µM (top of the series) unless noted
Outline: as §2

Measured: max response
Further: nearly all actives have a fitted effect of over 60% in size.

C=C1Cc2c(Cl)cc3[nH]c4c5c3c2[C@@]2(O)[C@@H]1C[C@@H]2C(C)(C)O[C@H]5C1CC[C@@]2(O)[C@@]35O[C@@H]3[C@H]3OC(C)(C)[C@H]3O[C@H]5CC[C@]2(C)[C@@]41C (some centres undefined)
inactive: CRL-7250 -4.78% | HEK293 0.456% | HaCat [1] | KB-3-1 6.12% | NIH3T3 [2] | HACAT [3] inactive [at 17.4 µM] | NIH3T3 [4] inactive [at 17.4 µM]

CC(=O)OC12CC(C)C(O)C1/C=C(/COC1OC(CO)C(O)C(O)C1O)CCC1C(/C=C(\C)C2=O)C1(C)C (centres undefined)
inactive: CRL-7250 -1.86% | HEK293 -3.67% | HaCat [1] | KB-3-1 | NIH3T3 [2] | HACAT [3] inactive [at 17.4 µM] | NIH3T3 [4] inactive [at 17.4 µM]

NC1(c2ccc(NC(=O)c3ccnc(-c4cc(C(=O)O)ccn4)c3)cc2)CC1
inactive: CRL-7250 | HEK293 -8.28% | HaCat [1] | KB-3-1 | NIH3T3 [2] | HACAT [3] | NIH3T3 [4]

COc1cnc(-n2cnc(C)n2)c2[nH]cc(C(=O)C(=O)N3CCN(C(=O)c4ccccc4)CC3)c12
inactive: CRL-7250 | HEK293 -12.9% | HaCat [1] | KB-3-1 | NIH3T3 [2] | HACAT [3] | NIH3T3 [4]

C[C@@H]1O[C@@H](O[C@H]2[C@H](OC(=O)[C@]34CCC(C)(C)C[C@H]3C3=CCC5[C@@]6(C)C[C@@H](O)[C@@H](O)[C@@](C)(CO)C6[C@H](O)C[C@@]5(C)[C@]3(C)CC4)OC[C@H](O)[C@@H]2O)[C@H](O)[C@H](O)[C@H]1O[C@@H]1OC[C@@H](O)[C@H](O[C@H]2O[C@H](C)[C@@H](O)[C@H](O)[C@@H]2O)[C@H]1O (some centres undefined)
inactive: CRL-7250 1.4% | HEK293 -0.607% | HaCat [1] | KB-3-1 8.34% | NIH3T3 [2] | HACAT [3] inactive [at 9.27 µM] | NIH3T3 [4] inactive [at 9.27 µM]

C=C1CC[C@@]2(OC1)O[C@H]1CC3[C@@H]4CC=C5C[C@@H](O)C[C@@H](O[C@@H]6OC[C@H](O)[C@H](O)[C@H]6O[C@@H]6O[C@@H](C)[C@H](O)[C@@H](O)[C@H]6O)[C@]5(C)C4CC[C@]3(C)[C@H]1[C@@H]2C (some centres undefined)
inactive: CRL-7250 | HEK293 -17.1% | HaCat [1] | KB-3-1 | NIH3T3 [2] | HACAT [3] inactive [at 17.4 µM] | NIH3T3 [4] inactive [at 17.4 µM]

COc1cc(C2CC(=O)Nc3c2cc(Br)c2ccccc32)cc(OC)c1OC (centres undefined)
inactive: CRL-7250 | HEK293 1.49% | HaCat [1] | KB-3-1 | NIH3T3 [2] | HACAT [3] | NIH3T3 [4]

CC1=C2C[C@@]3(C)[C@@H](CCC[C@@H]3C)C[C@@]2(O)OC1=O
inactive: CRL-7250 | HEK293 -2.55% | HaCat [1] | KB-3-1 8.04% | NIH3T3 [2] | HACAT [3] | NIH3T3 [4]

O=C(c1ccc(Cl)c([N+](=O)[O-])c1)N1CCN(c2ccccc2F)CC1
inactive: CRL-7250 -5.45% | HEK293 0.0452% | HaCat [1] | KB-3-1 | NIH3T3 [2] | HACAT [3] | NIH3T3 [4]

CC(=O)OCC1OC(O[C@H]2CC[C@@]3(C)C(CC[C@]4(C)C3CC=C3[C@@H]5CC(C)(C)CC[C@]5(C(=O)O)CC[C@]34C)[C@]2(C)CO)C(O)C(O)C1OC1OC(C)C(O)C(OC2OCC(O)C(O)C2O)C1O (some centres undefined)
inactive: CRL-7250 | HEK293 -5.43% | HaCat [1] | KB-3-1 | NIH3T3 [2] | HACAT [3] inactive [at 9.27 µM] | NIH3T3 [4] inactive [at 9.27 µM]

COc1ccc2[nH]c(S(=O)Cc3ncc(C)c(OC)c3C)nc2c1 (centres undefined)
inactive: CRL-7250 -15.2% | HEK293 3.04% | HaCat [1] | KB-3-1 6.01% | NIH3T3 [2] | HACAT [3] | NIH3T3 [4]

C/C=C/C=C/C(O)=C1/C(=O)[C@]2(C)C(=O)[C@@](C)(O)[C@H]1[C@H]([C@@]1(C)OC(=O)C(C)=C1O)[C@H]2C(=O)CC/C=C/C
inactive: CRL-7250 | HEK293 -3.93% | HaCat [1] | KB-3-1 | NIH3T3 [2] | HACAT [3] inactive [at 17.4 µM] | NIH3T3 [4] inactive [at 17.4 µM]

CC(=O)N[C@H](Cc1c[nH]c2ccccc12)C(=O)OCc1cc(C(F)(F)F)cc(C(F)(F)F)c1
inactive: CRL-7250 -4.46% | HEK293 -2.25% | HaCat [1] | KB-3-1 | NIH3T3 [2] | HACAT [3] | NIH3T3 [4]

COC(=O)C1(O)C(OC(C)=O)CCC2C3(CC(c4ccoc4)OC3=O)C(C)=CCC21C(=O)OC (centres undefined)
inactive: CRL-7250 -2.77% | HEK293 4.98% | HaCat [1] | KB-3-1 9.04% | NIH3T3 [2] | HACAT [3] inactive [at 17.4 µM] | NIH3T3 [4] inactive [at 17.4 µM]

OC[C@@]1(O)CO[C@H](OC[C@H]2O[C@@H](OC(CCCCc3ccc(O)cc3)CCc3ccc(O)cc3)[C@H](O)[C@@H](O)[C@@H]2O)[C@@H]1O (some centres undefined)
inactive: CRL-7250 -9.7% | HEK293 -4.6% | HaCat [1] | KB-3-1 9.32% | NIH3T3 [2] | HACAT [3] inactive [at 17.4 µM] | NIH3T3 [4] inactive [at 17.4 µM]

O=C(O)/C=C/c1ccc2occc2c1O[C@@H]1O[C@H](CO)[C@@H](O)[C@H](O)[C@H]1O
inactive: CRL-7250 -6.75% | HEK293 1.57% | HaCat [1] | KB-3-1 | NIH3T3 [2] | HACAT [3] | NIH3T3 [4]

CC(C)(O)C1CC=C(C(=O)OC[C@H]2O[C@@H](Oc3cc(C(=O)O)cc(O)c3O)[C@H](O)[C@@H](O)[C@@H]2O)CC1 (some centres undefined)
inactive: CRL-7250 1.76% | HEK293 3.21% | HaCat [1] | KB-3-1 | NIH3T3 [2] | HACAT [3] inactive [at 17.4 µM] | NIH3T3 [4] inactive [at 17.4 µM]
